Bioassay records from PubChem.
Pf Dd2 growth: blocks in vitro growth of P. falciparum Dd2; P. falciparum Dd2 growth, SYBR Green, 72 h; Potency, µM (top dose mostly 28.9 µM), inactives show at the top dose activity, negative = inhibition, most hits filed as inhibitors; 4.3% of 120,000 active; AID 1347417; active = well fitted inhibition curve with a large enough effect;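 note: plate controls were DMSO vehicle for no effect and reference drug for full effect; nearly all actives have a fitted effect of over 65% in size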
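Infected erythrocytes (Dd2, 0.3% parasitemia, 2.5% hematocrit final) are added to compound in RPMI-1640/Albumax II medium, grown 72 h at 37C in low oxygen, then lysed with saponin/Triton-X containing SYBR Green and read by fluorescence.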
* = called active by the depositor; i = inactive; [ ] = remark or other dose. Only a selection was taken, and hits are over-represented in it overall. Potency is the fitted concentration of half-maximal effect.

SMILES	Pf Dd2 growth
CCN1c2cc(C(=O)NC3CCCCC3)ccc2C(=O)N2CCCCCC21 (stereo not given)	i
CC(=O)N1CCc2c(sc3c2c(=O)n(Cc2ccccc2)c(=O)n3Cc2ccc(C)cc2)C1	-10.1%
Cc1ccc(S(=O)(=O)N2CCN(C3CCN(Cc4cccnc4)C3=O)CC2)cc1C (stereo not given)	i
CC(C)(Oc1nn(CC2CCOCC2)c2ccccc12)C(=O)Nc1ccccn1	-19.0%[44.1 µM]
O=C(C1CC=CC1)N1CC(F)(F)C[C@H]1c1nc(-c2ncccn2)no1	i
COc1ccc(CN2C[C@H](O)C[C@H]2c2nc(CS(=O)(=O)c3ccc(F)cc3)no2)cc1	-22.0%
COc1ccc(C(=O)N2CCCc3nc(C)nc(-c4ccc(O)cc4)c3C2)cc1	-13.3%
CCOc1ccc(C(=O)c2cn(CC(=O)Nc3ccc(Cl)cc3)c3cc4c(cc3c2=O)OCO4)cc1	-9.3%
CCCCS(=O)(=O)N1CCC(C2CCNC2)CC1 (stereo not given)	-9.7%
Cc1occc1C(=O)N1CCC2(CC1)N=C(CC(C)C)NC2=O	-5.1%
COc1cc(OC)c(NC(=O)c2ccc3c(c2)N(Cc2ccc(C)cc2)CCS3)cc1Cl	11.2µM*
CCCN1CCN(C(=O)Cn2c(-c3cccs3)cc3cc(F)ccc32)CC1	-18.1%
Cc1ccc(S(=O)(=O)N2CCN(Cc3cc(=O)n4nc(-c5ccccc5Cl)sc4n3)CC2)cc1	15.1%
CN(C)[C@@H]1CN(C(=O)C2CC2)CC[C@]1(O)c1ccccc1	i[5.79 µM]
Cc1noc(C)c1C(=O)N1CCc2nn(C)c(=O)n2CC1	10.0%
O=C(c1ccc(F)cc1)c1cn(Cc2ccccc2F)c2cc3c(cc2c1=O)OCCO3	61.2%[5.79 µM]
COc1cccc(N2C(=O)NC(=NC3CCCC3)C23CCN(CC2CCCCC2)C3)c1 (stereo not given)	10µM*
COc1cc(F)ccc1-c1cc(-c2c(C)noc2C)c2cncn2c1	3.55µM*
O=C(NCc1noc(Cc2cccs2)n1)C1NCCc2[nH]cnc21 (stereo not given)	5.3%
COCCN1C(=O)c2ccccc2C(C(=O)Nc2nnc(C3CC3)s2)C12CCCCC2 (stereo not given)	7.94µM*
Cc1ccccc1C(=O)N1CCc2nc(C(C)C)nc(-c3ccc(O)cc3)c2C1	-1.0%
CCCCS(=O)(=O)c1nc(-c2ccc(Br)cc2)cc(-c2ccccc2)c1C#N	5.01µM*
COc1ccc2nc(C)cc(Nc3ccc(Cl)c(Cl)c3)c2c1	1µM*
CCCCCC(=O)N1CC[C@@H](CC(=O)NC2CC2)[C@@H](CC)C1	i
CN(C)CCC(=O)N1Cc2ccccc2CC2(CCCN2C)C1 (stereo not given)	2.3%
SMILES	Pf Dd2 growth
COc1ccc2[nH]c(CN3CCC(CCC(=O)NCc4ccc(F)cc4)CC3)c(C)c2c1	-5.9%
Cc1ccccc1C(=O)N1CCC(c2n[nH]c(=O)n2Cc2ccc(F)cc2)CC1	-24.0%
COCCn1ncc(N2CCCC(CC(=O)Nc3ccccc3OC)C2)cc1=O (stereo not given)	12.3%
CCC(C)NC(=O)c1sc2nc(C)c(C(=O)Nc3ccc(C)cc3C)c(-c3ccc(Cl)cc3)c2c1N (stereo not given)	-5.4%
CCOC(=O)C1CCCN(C(=O)Cn2ncc3c4ccccc4n(Cc4ccccc4)c3c2=O)C1 (stereo not given)	0.1%
CC(C)(C)OC(=O)N1CCC(c2c(C(=O)NCc3cccs3)cnn2-c2ccc(F)cc2F)CC1	3.98µM*
CN(C)c1ccc(CN2CCOC[C@H]2c2ncc(-c3ccc(F)cc3)[nH]2)cc1	i
COc1cc2c(cc1OC)C(CNC(=O)Nc1ccc(C)cc1)N(C(=O)NC(C)C)CC2 (stereo not given)	-9.8%
COCCOCc1nc(C2CCCCN2C(=O)c2ccc(OC)c(OC)c2)no1 (stereo not given)	-9.2%
O=C(CCc1c[nH]c2ccccc12)Nc1cccc(-c2nnc3n2CCCC3)c1	3.16µM*
COc1ccc(C)cc1NC(=O)N1CCCC2(C1)Nc1cccnc1NC2=NC1CCCC1 (stereo not given)	1.26µM*
CC(C)(C)C1CCC2(CC1)NC(=O)N(CC(=O)N1CCN(c3ccc(F)cc3)CC1)C2=O (stereo not given)	-13.5%
COc1ccc(C(=O)NCCn2cc(SCC(=O)Nc3ccc4c(c3)OCCO4)c3ccccc32)cc1OC	i
CCn1cnnc1CC1CCN(C(=O)Nc2ccccc2)C1 (stereo not given)	i
Cc1ccc(-c2nc3ccccc3s2)cc1NC(=O)COc1ccccc1	13.3%
CCC(C)Nc1ccc2nncn2n1 (stereo not given)	0.2%
CN(C)C(=O)NCc1cc2n(n1)CCN(Cc1cn[nH]c1-c1ccccc1)C2	-0.9%
Cc1c(C(=O)NCc2ccc(F)cc2)sc2nc3n(c(=O)c12)CCC3	3.6%
Cc1nncn1CCN1CCCC(CCC(=O)N(C)C2CCN(C)CC2)C1 (stereo not given)	4.6%
Cc1ccsc1C(=O)N1CCC(c2n[nH]c(=O)n2Cc2ccc(F)cc2)CC1	-5.9%
CC(C)(C)OC(=O)N1CCC(c2c(C(=O)NCCN3CCCC3)cnn2-c2ccc(Cl)cc2)CC1	7.08µM*
COc1ccc(-c2cnnn2-c2ccc(NC(=O)c3ccc(S(=O)(=O)N(C)C)cc3)cc2)cc1	i
CCn1c(C2CCNCC2)nn(Cc2cnn(-c3ccccc3F)c2)c1=O	5.8%
Cc1ccc(C)c(-c2nc(Cn3c(=O)cc(-c4ccccc4)c4c(C)nn(C)c43)c(C)o2)c1	42.9%
O=C(Cc1ccc(OC(F)(F)F)cc1)Nc1cccn2nc(C3CC3)nc12	-19.0%
SMILES	Pf Dd2 growth
CCC(=O)N1CCC(Oc2ncccc2C(=O)N(C)C)C1 (stereo not given)	38.5%
Cn1cccc1-c1cc(C(=O)N2CCOCC2CC(=O)Nc2ccccc2)[nH]n1 (stereo not given)	-23.9%
CC1=C[C@@H](CNC(=O)c2cncnc2)[C@H](C(C)C)C[C@H]1CC(=O)NC1CCCC1	-22.9%[44.1 µM]
CN1C[C@@H](NC(=O)NCc2ccccc2)C[C@H]1c1nc(-c2cncnc2)no1	-10.8%[44.1 µM]
CC(C)c1nc2c(c(-c3ccc(O)cc3)n1)CN(C(=O)c1ccccc1)CC2	-13.2%
CCOC(=O)C1=C(CN(CC)Cc2ccccc2)NC(=O)NC1c1ccc(Cl)cc1 (stereo not given)	i
COc1cc(OC)cc(N2C(=O)N(CC(=O)c3ccc(F)cc3)c3ccccc3S2(=O)=O)c1	8.91µM*
Cc1ccc(NC(=O)C2CCC(CNS(=O)(=O)c3cccc4nsnc34)CC2)c(Cl)c1 (stereo not given)	i
CCNC(=O)Cc1ccc(N(Cc2ccc(C)cc2)C(=O)c2ccco2)cc1	i
CCCN1CCCC2(Cc3ccccc3CN(C(=O)CCCC(=O)O)C2)C1 (stereo not given)	-6.2%
COc1cccc(-n2cc(CN(C)c3ncncn3)cn2)c1	0.4%
Cc1nc2c(c(-c3ccc(O)cc3)n1)CN(Cc1cccnc1)CCC2	-1.2%
COC[C@@H]1CN(Cc2c(C)noc2C)C[C@H]1C(=O)NC1CC1	-2.0%
